In PubChem BioAssay AID504766 (The Scripps Research Institute Molecular Screening Center, 2011):
Values joined by “and” are separate entries in the source; they are usually repeats but may differ in a detail not shown here. Identical values can stand only once. Hit rate of the full screen: of about 340,000 compounds, about 3,400 (1%) were called active. The sample holds actives, similar compounds and a random draw of the others, so the mix is not that of the screen.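 Rule for the calls: active = inhibition above the mean over all tested compounds plus 3 SD (cut at about 4.2% in these data); inactive = the rest.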 Some compounds were tested as several samples or in several runs, with calls that do not always agree.

These molecules were tested against Nuclear receptor subfamily 0 group B member 1 (Homo sapiens) (UniProt P51843) (assay: relief of DAX1 transcriptional repression – cell-based, HEK293, Gal4-DAX1, luciferase luminescence, primary screen (AID 504766;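 note: 0% = DAX1-transfected cells with DMSO and 100% = empty-vector control cells with DMSO; inhibition shows as a rise in luminescence from relieved DAX1 repression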)). Details: HEK293 Gal4-DAX1 luciferase reporter, at 6.75 µM, stronger effect = higher value.
Nuclear receptor subfamily 0 group B member 1 (Homo sapiens), sequence (P51843 207-470 limits assumed): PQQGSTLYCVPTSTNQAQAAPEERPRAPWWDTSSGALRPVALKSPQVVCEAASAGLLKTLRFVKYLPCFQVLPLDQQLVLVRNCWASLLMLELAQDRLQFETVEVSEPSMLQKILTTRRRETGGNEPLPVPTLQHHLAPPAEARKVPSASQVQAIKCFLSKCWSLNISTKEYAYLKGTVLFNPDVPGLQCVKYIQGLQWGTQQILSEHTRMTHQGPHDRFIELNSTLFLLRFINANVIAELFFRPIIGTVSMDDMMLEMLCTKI

SMILES | inhibition
O=C(CC12CC3CC(CC(C3)C1)C2)NCc1ccco1 | -0.86% (inactive)
CC1(c2cccc(N)c2)OCCO1 | 0.74% (inactive)
CC1CCCC(NC(=O)COC(=O)c2ccccc2C(=O)N(C)C2CCCCC2)C1C (stereo not drawn) | -0.71% (inactive)
CCN(CC)C(=O)C1=C(C)N(Cc2ccc(OC)cc2)C(=O)C(CC(=O)NCCCCc2ccccc2)C1 (stereo not drawn) | -0.34% (inactive)
COc1cc2c(=O)n(C)c3ccccc3c2cc1OC | 0.78% (inactive)
CCN(CC(=O)Nc1ccc(NC(C)=O)cc1)C(=O)C1CC(=O)N(c2ccc3c(c2)OCCO3)C1 (stereo not drawn) | 0.46% (inactive)
Cc1ccc(-c2ccc(/C=N/NC(=O)CN3CCOCC3)o2)cc1[N+](=O)[O-] | -1.47% (inactive)
O=C(/C=C/c1ccc2c(c1)OCCO2)c1ccc(O)cc1 | 16.4% (active)
O=C(CCN1CCCCC1)Nc1ccc(F)c(F)c1 | 0.27% (inactive)
N#Cc1ccsc1NC(=O)CN1CCN(S(=O)(=O)c2cc(Cl)ccc2Cl)CC1 | -0.1% (inactive)
O=S1(=O)CCN(Cc2ccccc2)CC1 | -0.64% (inactive)
COc1ccc(NC(=O)CSc2nnnn2-c2cccc(OC)c2)cc1 | 0.03% (inactive)
O=C(CN1CCCSc2ccccc21)N1CCN(S(=O)(=O)c2cccc(F)c2)CC1 | -0.31% (inactive)
c1ccc2cc(OCCN3CCCC3)ccc2c1 | 0.12% (inactive)
COc1cc(C(=O)OCCCN2CCOCC2)cc(OC)c1OC | 0.71% (inactive)
O=C(NCCOc1ccccc1)N1[C@H]2CC[C@@H]1C=C(c1ccc(F)cc1OCc1ccccc1)C2 | 0.36% (inactive)
O=C(CSc1nc2ccccc2s1)Nc1ccc(C(=O)O)cc1 | 4.73% (active)
CCC(=O)Nc1ccc2nn(-c3ccc(F)cc3)nc2c1 | 1.93% (inactive)
Cc1nn(CC(=O)N2CCCCC2)c(=O)c2nn(-c3ccccc3)c(C)c12 | 0.17% (inactive)
COc1cc(C(=O)N2CCOC23CCN(Cc2ccccc2)CC3)cc(OC)c1OC | 2.69% (inactive)
COc1ccc(NC(=O)C(Br)C(C)C)cc1 (stereo not drawn) | 1.41% (inactive)
Cc1ccc(C(=O)OCC(=O)NC2CCCCCCC2)cc1C | 1.83% (inactive)

SMILES | inhibition
Cc1nc2ccccc2nc1CC(O)(c1ccccc1)c1ccccc1 | 1.49% (inactive)
O=C(CSCc1ccccc1)Nc1ccccc1 | 7.09% (active)
COc1ccc(-n2nc(C(=O)NCC(=O)N3CCCCCC3)c3ccccc3c2=O)cc1Cl | -1.56% (inactive)
CCOc1cc(/C=N/NC(=O)c2c(C)nc3ccc(Cl)cn23)ccc1O | 0.71% (inactive)
Cc1ccc(S(=O)(=O)N2C[C@H]3C(=O)C[C@@H](c4cccc5ccccc45)N(S(=O)(=O)c4ccc(C)cc4)[C@H]3C[C@H]2c2ccc(Cl)cc2)cc1 | -0.08% (inactive)
Cc1cc2c(c(=O)n1C)C(C(C)C)C(C#N)=C(N)O2 (stereo not drawn) | -0.55% (inactive)
O=C(c1ncn2c1c(=O)[nH]c1ccccc12)N1CCc2ccccc2C1 | -0.1% (inactive)
O=C(N=C1SC2CS(=O)(=O)CC2N1Cc1ccccc1)c1ccccc1 (stereo not drawn) | 4.11% (inactive)
CCCCCCNC(=O)O[C@]12C[C@@H](C(=O)OC)[C@@H](C(=O)OC)C[C@@]1(O)CN(S(=O)(=O)c1ccc(C)cc1)C2 | 0.26% (inactive)
N#CCCN(C(=S)Nc1ccc(Cl)c(Cl)c1)C1CCCCC1 | -0.53% (inactive)
COc1ccc(C(C(=O)NC(C)(C)C)N(C(=O)Cn2nnc3ccccc32)c2ccc(C(C)=O)cc2)cc1O (stereo not drawn) | 5.46% (active)
COc1ccc(-c2nnc(SC(C)C(=O)NC3CC3)o2)cc1 (stereo not drawn) | 1.85% (inactive)
CCc1cccc(CC)c1N1C(=O)CC(Sc2ccccc2N)C1=O (stereo not drawn) | 2.47% (inactive)
COc1ccc(NC(=O)CN2C(=O)CSc3ccc(S(=O)(=O)N4CCC(C)CC4)cc32)cc1 | -0.82% (inactive)
O=C(/C=C\c1ccc2c(c1)OCO2)NC1(C(=O)Nc2ccc3c(c2)OCCO3)CCCCC1 | -0.83% (inactive)
COc1ccc(NC(=O)c2cc(=O)[nH]c3ccccc23)cc1S(=O)(=O)N1CCOCC1 | 1.51% (inactive)
C[C@H](CO)N1C[C@H](C)[C@@H](CN(C)S(=O)(=O)c2ccc(F)cc2)OCc2cnnn2CCCC1=O | 0.91% (inactive)
CCCOC(=O)Cc1c(O)c2ccccc2[nH]c1=O | -0.26% (inactive)
Cc1ccc([C@H]2C[C@H](O)[C@@H](n3cc(COC(=O)c4ccccc4)nn3)CN2CC2CCCCC2)cc1 | 2.07% (inactive)
COc1ccccc1N1CCN(/N=C\C(Br)=C\c2ccccc2)CC1 | -0.74% (inactive)
CC(=O)Nc1cccc(-c2csc(Nc3cccc(C)n3)n2)c1 | 4.29% (active)
O=C1c2ccccc2C(=O)c2c1cccc2N1CCN(Cc2ccccc2)CC1 | 4.26% (active)

SMILES | inhibition
FC(F)(F)c1ccnc(Oc2ccc(C3=NCCS3)cc2)c1 | 6.14% (active)
Cc1cc(OCC(=O)Nc2nccs2)c2c(C)c(C)c(=O)oc2c1 | 0.98% (inactive)
CC(C)C1CCN(C(=O)C2CCC(=O)N(C3CCCCCC3)C2)CC1 (stereo not drawn) | 1.56% (inactive)
Cc1noc(C)c1NC(=O)N(C)C[C@@H]1Oc2cc(Br)ccc2S(=O)(=O)N([C@@H](C)CO)C[C@H]1C | 0.32% (inactive)
Cc1cccc(NC(=O)Nc2ccc3c(c2)OCO3)n1 | 3.3% (inactive)
Cc1ccccc1-c1ccc2c(c1)O[C@@H](CN(C)Cc1ccc(C(=O)O)cc1)[C@@H](C)CN([C@H](C)CO)S2(=O)=O | -0.49% (inactive)
CC1=C(C(=O)Nc2cccc(C(=O)NCC(C)c3ccccc3)c2)SCCO1 (stereo not drawn) | 3.58% (inactive)
CC1(C)CC(=O)C=C(c2ccccc2CO)C1=O | 0.81% (inactive)
COC(=O)/C(C#N)=C/c1occc1C | -0.79% (inactive)
COc1ccc(-c2csc(Nc3cccc(C)n3)n2)cc1OC | 3.01% (inactive)
C=CCN1CCN(c2ccncc2S(=O)(=O)N2CCN(C)CC2)CC1 | 1.7% (inactive)
O=C(C[C@H]1C[C@@H]2c3cc(NC(=O)C4CCC4)ccc3O[C@@H]2[C@H](CO)O1)NC1CCCCC1 | 1.37% (inactive)
CC(C)CNS(=O)(=O)c1ccc(C(=O)Nc2ccc3c(c2)OCO3)cc1 | 0.58% (inactive)
COCCCN1C(=O)C(CC(=O)NCc2cccs2)CC(C(=O)N2CCOCC2)=C1C (stereo not drawn) | 1.28% (inactive)
COCOCCn1cc(CN2CCS(=O)(=O)N(Cc3ccc(-c4ccc(OC)cc4)cc3)C(CC(C)C)C2=O)nn1 (stereo not drawn) | -0.18% (inactive)
CC1=C(C(=O)N2CCOCC2)CC(CC(=O)NCC2CCCCC2)C(=O)N1Cc1ccc(F)cc1 (stereo not drawn) | 0.65% (inactive)
Cc1ccc(S(=O)(=O)N(CCc2ccccc2)c2ccc3c(c2)C2CC3CCN2C(=O)OCc2ccccc2)cc1 (stereo not drawn) | -0.92% (inactive)
Cc1ccc([C@H]2N[C@]3(CCCN(Cc4ccccc4)C3=O)[C@H]3C(=O)N(Cc4ccccc4)C(=O)[C@@H]23)cc1 | 0.82% (inactive)
COc1ccc(OC)c(NC(=O)C2CCCN2S(=O)(=O)c2ccc3c(c2)CC(C)N3C(C)=O)c1 (stereo not drawn) | 1.18% (inactive)
OCCC#Cc1ccc(CN2CCN(Cc3ccsc3)C(CCO)C2)cc1 (stereo not drawn) | 2.04% (inactive)
CC1(C)C2CCC1(C)C(OC(=O)CCn1ccnc1)C2 (stereo not drawn) | 0.23% (inactive)
C[C@@H]1CN([C@H](C)CO)C(=O)c2cc(Br)cnc2O[C@@H]1CN(C)Cc1cncnc1 | 0% (inactive)

SMILES | inhibition
COC(=O)C(Cc1c[nH]c2ccccc12)NC(=O)CCNC(=O)c1ccco1 (stereo not drawn) | 0.93% (inactive)
CC(C)c1ccc(C=NNc2ccc([N+](=O)[O-])cn2)cc1 | 4.47% (active)
COc1ccc(-n2nc(C(=O)NCC(=O)N3CCC(C(N)=O)CC3)c3ccccc3c2=O)cc1OC | 5.14% (active)
COc1ccc(-c2nnc(SC(C)C#N)o2)cc1 (stereo not drawn) | 4.68% (active)
Cc1nc(-c2ccccc2)sc1C(=O)/C=C/c1ccccc1 | 5.32% (active)
O=C(NCc1nnnn1-c1ccc(Cl)cc1)c1ccc2c(c1)OCO2 | 0.46% (inactive)
Cc1cc(N=Nc2ccc3ccccc3c2)ccc1O | 4.42% (active)
Nc1ccc2nn(-c3ccc(Cl)cc3)nc2c1 | 5.29% (active)
Cc1[nH]n(-c2ccccc2)c(=O)c1CCOC(=O)c1ccc(C(F)(F)F)cc1 | 5.49% (active)
Cc1ccc(C(=O)NC(C)C(c2cccs2)N2CCOCC2)cc1C (stereo not drawn) | 0.43% (inactive)
CCCSc1nc(NCc2ccco2)c2c3c(sc2n1)COC(C)(CC)C3 (stereo not drawn) | 1.15% (inactive)
CCC(=O)N1c2ccccc2NC2=C(C(=O)CCC2)C1c1ccco1 (stereo not drawn) | -0.14% (inactive)
COc1cccc(NC(=S)NC(=O)c2c(Cl)c(C)nn2C)c1 | 4.28% (active)
O=C(Nc1ccc2c(c1)OCO2)c1ccc(N2C(=O)c3ccccc3C2=O)cc1 | 0.86% (inactive)
CC(C)C(=O)N1CCN(CCN=CC2=C(O)CC(c3ccco3)CC2=O)CC1 (stereo not drawn) | 5.43% (active) and 1.58% (inactive)
O=C(c1cccc(F)c1)N1CCC(O)(c2cccnc2)CC1 | 1.7% (inactive)
Cc1nnc(SCc2nc3ccccc3nc2C)s1 | 0.55% (inactive)
COc1ccc(CCNC(=O)CSc2nnc3ccc(-c4ccncc4)nn23)cc1 | 2.31% (inactive)
Cc1cc(Nc2ccc(Br)cc2)nc2ccccc12 | 5.55% (active)
CCN(CC)C(=O)C(=O)Nc1cccc(Br)c1 | 1.59% (inactive)
COc1ccc(-c2noc(CCC(=O)N3CCN(c4cccc(C)c4)CC3)n2)cc1 | 0.39% (inactive)
COc1ccc(C(=O)c2oc3ccc(Br)cc3c2NC(C)=O)cc1 | 0.74% (inactive)
